Assay outcomes as filed in PubChem.
RMI FANCM FP – disruptors of RMI1/RMI2 association with MM2 peptide – biochemical, fluorescence polarization, human, primary screen; RMI core complex with F-MM2 peptide; stronger effect = lower value; FP signal (polarization) at 33 µM; 70,000 compounds, 0.58% hits; AID 1159607, 2016; in the data active = FP signal below about 40
Each line names hits and unclear results; the compound was inactive in the other large screens; ! = a repeat was not active. This excerpt belongs to a sample that is enriched for hits.

O=C(CCN1C(=O)/C(=C\c2ccco2)SC1=S)Nc1cccc(Br)c1	RMI FANCM FP 9
Cc1ccc(S(=O)(=O)Nc2nc(CC(=O)NCc3cccs3)cs2)cc1	none
CCOC(=O)c1scc(-c2ccc(C)cc2)c1S(=O)(=O)Nc1ccc2c(c1)OCO2	none
CCOC(=O)COc1ccc(-c2cc(-c3ccccc3)c3cc(Cl)ccc3n2)cc1	none
CC(CNC1CCCCC1)OC(=O)c1ccccc1 (stereo not given)	RMI FANCM FP 19
Cn1c(-c2c(N)n(Cc3ccco3)c3nc4ccccc4nc23)nc2ccccc21	none
Cn1c(SCc2ccc([N+](=O)[O-])cc2)nc2c(c1=O)SCC2	none
CCNc1[nH]c(=S)nc2sc3c(c12)CCN(C)C3	RMI FANCM FP -15
CCN(CC)c1ccc(C=Nc2sc3c(c2C#N)CCCC3)c(O)c1	RMI FANCM FP 18
Cc1ccc(C)n1-n1cnc2scc(-c3ccc(C(C)C)cc3)c2c1=O	none
CSc1nc2ccc(NC(=O)/C=C/c3ccccc3)cc2s1	none
CSC(=NC(C)(C)C)N/N=C\c1cc(Cl)cc(Cl)c1O	none
O=C1Sc2cccc3cccc1c23	RMI FANCM FP 58
O=C(Nc1ccc(F)cc1)N1CCC(c2nnc(-c3ccco3)s2)CC1	none
Nc1ncnc(Oc2ccc([N+](=O)[O-])cc2)c1[N+](=O)[O-]	none
Cc1ccc(-c2nnc(NC(=O)Cc3cccc4ccccc34)s2)cc1	none
N#Cc1c(-c2ccco2)c2c([nH]c1=O)-c1ccccc1CC2	none
Cn1nc2c(c1NC(=O)/C=C/c1cccs1)CCC2	RMI FANCM FP 37
Cc1cc(NC(=O)CN2CC3CC(C2)c2cccc(=O)n2C3)nc2c1c(=O)oc1ccccc12 (stereo not given)	RMI FANCM FP 31!
O=c1c2scc(-c3ccccc3)c2ncn1Cc1cccc(Cl)c1	none
CCOCCCn1c(C)cn2c3c(=O)n(Cc4c(F)cccc4Cl)c(=O)n(C)c3nc12	none
O/N=C\C1=C(Cl)c2cc(Cl)ccc2OC1	none
COc1ccc(-c2nc(SC(CC(=O)NCCc3ccccc3)c3cccs3)n[nH]2)cc1 (stereo not given)	none
CN(C)c1ccc(/C=C/c2ccccc2)cc1	none
CCOC(=O)c1sc(=NC(=O)Cc2cccc3ccccc23)n(C)c1C	none
CC(=O)O[C@H]1C[C@@H]2CC[C@@H]3[C@H](CC[C@@]4(C)[C@H]3C[C@H]([N+]3(C)CCCCC3)[C@@H]4OC(C)=O)[C@@]2(C)C[C@@H]1[N+]1(C)CCCCC1	none
Cc1ccc(Oc2ccc(OCC(=O)Oc3ccc(C#N)cc3)cc2)cc1	none
CCOC(=O)/C(C#N)=C/N/S(C)=N\N=C/c1ccc(N(C)C)cc1 (stereo not given)	none
O=C(Cc1csc(Nc2ccc(OC(F)(F)F)cc2)n1)N1CCCC1	none
COC(=O)c1ccc2nc(NC(=O)c3ccnn3C)sc2c1	none
COc1ccc(-c2noc(-c3c(SC)nn(CC(=O)Nc4ccc(C)c(C)c4)c3N)n2)cc1OC	none
N#CCCSc1ccccc1NC(=O)/C=C/C(=O)O	none
COCCN1CCCc2ccc(N)cc21	RMI FANCM FP -72
Cc1c(C)c2c(c(C)c1O)CCC(C)(C(=O)O)O2 (stereo not given)	RMI FANCM FP 1
O=[N+]([O-])c1ccc(Sc2ccccc2)c(Cl)c1	none
COc1cccc(CNC(=O)Cn2c(=O)n(Cc3ccccc3Cl)c(=O)c3nccnc32)c1OC	none
O=C1C=C(NCCSCc2cccc(C(F)(F)F)c2)CC(c2ccc3c(c2)OCO3)C1 (stereo not given)	none
CN(C)c1ccc(/C=C/c2ccncc2)cc1	RMI FANCM FP 25
COc1ccc(NS(=O)(=O)c2ccc(NC(C)=O)cc2)cc1	none
CCc1ccc(NC(=O)CSc2nnc(-c3cccn(C)c3=O)n2CC)cc1	none
